This is an account of results in the supplement of paper PMC8728848.

The full list was thinned out, with the strongest signals kept by preference.

Holding throughout (test): glycan array binding signal (z-score within array); higher = stronger binding
Common to all, as to settings: glycan notation: IUPAC condensed, linker removed

For one experiment, the target named is Fuc(a1-2)Gal(b1-4)Glc. In a few lines:
(§1)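 Negative Z-scores can be read as non-binding. The Z-score is calculated within each array and then averaged across arrays of one protein sequence at different concentrations or buffers and across linkers. Arrays, 3228 in all, were curated from the Consortium for Functional Glycomics database and kept only where the protein sequence was available.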

Experiment [1] has as its target Fuc(a1-2)Gal(b1-4)[Fuc(a1-3)]GlcNAc. Summed up:
as §1

A further experiment concerns the target Fuc(a1-2)[Gal(a1-3)]Gal. Summed up: as §1
Experiment [2] addresses Fuc(a1-2)[GalNAc(a1-3)]Gal(b1-4)[Fuc(a1-3)]GlcNAc. In a few lines: as §1
Experiment [3] concerns the target Fuc(a1-2)[GalNAc(a1-4)]Gal(b1-4)GlcNAc. Summed up: as §1
Another experiment addresses Fuc(a1-3)GlcNAc. In a few lines:
as §1

Another experiment deals with Gal(a1-2)Gal. Summed up: as §1
In a further experiment the target is Gal(a1-3)Gal. Summed up:
as §1

The next experiment concerns the target Gal(a1-3)Gal(b1-4)Glc. In a few lines: as §1
In another experiment the target is Gal(a1-6)Glc. In a few lines: as §1
For experiment [4], the target named is Gal(b1-3)GalNAc(b1-4)[Neu5Ac(a2-3)]Gal(b1-4)Glc. In a few lines: as §1
Experiment [5] has as its target Gal(b1-3)[Neu5Ac(b2-6)]GalNAc. Summed up:
as §1

The target in experiment [6] is Gal(b1-4)GalNAc(a1-3)[Fuc(a1-2)]Gal(b1-4)GlcNAc. In a few lines: as §1
Experiment [7] addresses Gal(b1-4)GlcNAc(b1-3)Gal(b1-4)GlcNAc(b1-3)Gal(b1-4)GlcNAc. In a few lines: as §1
Experiment [8] addresses Gal(b1-4)GlcNAc(b1-3)[Gal(b1-4)GlcNAc(b1-6)]Gal(b1-4)GlcNAc. In a few lines: as §1
The target of the next experiment is Gal3S(b1-3)GalNAc. In a few lines:
as §1

The target of the next experiment is Gal3S(b1-4)Glc. Summed up: as §1
The next experiment concerns the target Gal3S(b1-4)GlcNAc6S. In a few lines:
as §1

In the next experiment the target is GalNAc(b1-3)GalNAc. Summed up: as §1
The target of a further experiment is Glc(a1-4)Glc. In a few lines: as §1
The target in the next experiment is GlcNAc(b1-3)Man. In a few lines: as §1
Another experiment addresses GlcNAc(b1-4)GlcNAc. Summed up:
as §1

For another experiment, the target named is Kdn(a2-3)Gal(b1-4)GlcNAc. In a few lines: as §1
Experiment [9] has as its target Man(a1-2)Man(a1-6)[Man(a1-3)]Man(a1-6)[Man(a1-2)Man(a1-2)Man(a1-3)]Man. Summed up: as §1
The target of experiment [10] is Man(a1-2)Man(a1-6)[Man(a1-3)]Man(a1-6)[Man(a1-2)Man(a1-2)Man(a1-3)]Man(b1-4)GlcNAc(b1-4)GlcNAc. In a few lines:
as §1

Experiment [11] deals with Neu5Ac(a2-3)Gal(b1-4)[Fuc(a1-3)]GlcNAc(b1-3)Gal(b1-4)[Fuc(a1-3)]GlcNAc(b1-3)Gal(b1-4)[Fuc(a1-3)]GlcNAc. Summed up: as §1
For experiment [12], the target named is Neu5Ac(a2-6)Gal(b1-4)GlcNAc(b1-3)Gal(b1-4)[Fuc(a1-3)]GlcNAc(b1-3)Gal(b1-4)[Fuc(a1-3)]GlcNAc. Summed up: as §1
Experiment [13] addresses Neu5Ac(a2-8)Neu5Ac(a2-8)Neu5Ac(a2-3)[GalNAc(b1-4)]Gal(b1-4)Glc. Summed up:
as §1

Experiment [14] concerns the target Neu5Ac9Ac(a2-6)Gal(b1-4)GlcNAc. Summed up:
as §1

Experiment [15] concerns the target Neu5Ac(a2-3)Gal(b1-3)GalNAc(b1-4)[Neu5Ac(a2-8)Neu5Ac(a2-3)]Gal(b1-4)Glc. Summed up: as §1
Experiment [16] deals with Neu5Ac(a2-3)Gal(b1-4)GlcNAc(b1-2)[Neu5Ac(a2-3)Gal(b1-4)GlcNAc(b1-4)]Man(a1-3)[GlcNAc(b1-4)][Neu5Ac(a2-3)Gal(b1-4)GlcNAc(b1-4)Man(a1-6)]Man(b1-4)GlcNAc(b1-4)GlcNAc. Summed up: as §1
The target in experiment [17] is Neu5Ac(a2-3)Gal(b1-4)[Fuc(a1-3)]GlcNAc. In a few lines:
as §1

The target in experiment [18] is Neu5Ac(a2-3)Gal(b1-4)[Fuc(a1-3)]GlcNAc6S. In a few lines:
as §1

Experiment [19] deals with Neu5Ac(a2-6)Gal(b1-4)GlcNAc(b1-2)Man(a1-3)[Neu5Ac(a2-6)Gal(b1-4)GlcNAc(b1-2)Man(a1-6)]Man(b1-4)GlcNAc(b1-4)[Fuc(a1-6)]GlcNAc. In a few lines:
as §1

In experiment [20] the target is Neu5Ac(a2-6)Gal(b1-4)GlcNAc(b1-2)Man(a1-6)[Gal(b1-4)GlcNAc(b1-2)Man(a1-3)]Man(b1-4)GlcNAc(b1-4)GlcNAc. Summed up:
as §1

In experiment [21] the target is Neu5Ac(a2-6)Gal(b1-4)GlcNAc(b1-3)Gal(b1-4)GlcNAc(b1-3)GalNAc. Summed up:
as §1

Experiment [22] deals with Neu5Ac(a2-8)Neu5Ac(a2-3)Gal(b1-3)GalNAc(b1-4)[Neu5Ac(a2-3)]Gal(b1-4)Glc. In a few lines: as §1
Experiment [23] has as its target Neu5Ac(a2-8)Neu5Ac(a2-3)[Gal(b1-3)GalNAc(b1-4)]Gal(b1-4)Glc. In a few lines:
as §1

The target in another experiment is Neu5Ac(b2-6)GalNAc. Summed up: as §1
The target in experiment [24] is Neu5Ac9Ac(a2-3)Gal(b1-3)GlcNAc. Summed up: as §1
Experiment [25] concerns the target Neu5Gc(a2-3)Gal(b1-4)GlcNAc(b1-3)Gal(b1-4)GlcNAc(b1-2)Man(a1-3)[Neu5Gc(a2-3)Gal(b1-4)GlcNAc(b1-3)Gal(b1-4)GlcNAc(b1-2)Man(a1-6)]Man(b1-4)GlcNAc(b1-4)GlcNAc. In a few lines:
as §1

The target in experiment [26] is Neu5Gc(a2-6)Gal(b1-4)GlcNAc. Summed up:
as §1

B1: NKp30 (Homo sapiens), O14931 (protein)
chain: MAWMLLLILIMVHPGSCALWVSQPPEIRTLEGSSAFLPCSFNASQGRLAIGSVTWFRDEVVPGKEVRNGTPERFGRLAPLASSRFLHDHQAELHIRDVRGHDASIYVCRVEVLGLGVGTGNGTRLVVRKEHPQLGAGTHADPEAPEAEGAPSVFLFPPKPKDTLMISRTPEVTCVVVDVSHEDPEVKFNWYVDGVEVHNAKTPREEQYNSTYRVVSVLTVLHQDWLNGKEYKCKVSNKALPAPIEKTISKAKGQPREPQVYTLPPSRDELTKNQVSLTCLVKGFYPSDIAVEWESNGQPENNYKTTPPVLDSDGSFFLYSKLTVDKSRWQQGNVFSCSVMHEALHNHYTQKSLSLSPGK
In the case of B1, the “glycan array binding signal (z-score)” value was -0.091 in the experiment with Fuc(a1-2)Gal(b1-4)Glc; 0.195 in [1]; 0.375 with Fuc(a1-2)[Gal(a1-3)]Gal; 0.416 in experiment [2]; -0.379 in [3]; 13.9 in the experiment with Fuc(a1-3)GlcNAc. For the same molecule, the “glycan array binding signal (z-score)” value with Gal(a1-2)Gal was 1.41; in the experiment with Gal(a1-3)Gal, 1.89; in the experiment with Gal(a1-3)Gal(b1-4)Glc, 2.48; in the experiment with Gal(a1-6)Glc it was 6.49; in experiment [4], -0.671; in [5], -0.317. The “glycan array binding signal (z-score)” value in experiment [6] was 0.071; in [7], -0.44; in experiment [8], 0.041; with Gal3S(b1-3)GalNAc it was -0.265; with Gal3S(b1-4)Glc it was -0.02; in the experiment with Gal3S(b1-4)GlcNAc6S it was -0.253. In addition, the “glycan array binding signal (z-score)” value with GalNAc(b1-3)GalNAc was 1.68; with Glc(a1-4)Glc, 0.053; with GlcNAc(b1-3)Man, -0.416; with GlcNAc(b1-4)GlcNAc it was 0.115; with Kdn(a2-3)Gal(b1-4)GlcNAc, -0.251; in experiment [9], -0.314. The “glycan array binding signal (z-score)” value is -0.41 in experiment [10]; -0.204 in [11]; -0.38 in experiment [12]; -0.221 in experiment [13]; 0.048 in [14].

B2: SP16663B-bot-321-25-321 (Bacteroides ovatus) (protein)
chain: DDDDEVTMNSKFYLSTKVFPVDSYEASLSVILKDNSVVVNELQPNYRFVACATERLSKDVKITADSDDNLVSAYNKANDTEYNILPAENYSFTNKTVTIENGESVSGDSIKIELLNVGSLTTEGGYLLPVTISSIEGNNLDALSSNRGVVYLKIQNIHVNVESGQPAEGTLIADRSGWTVKVAPTTRGDAKNLIDGTNSDVARDGGAEYWLTVDIGKVQTLTGIRNKCYASSYSPTAVEVFTSSDGAKWKSIGAVTISKSGTQYIKFSKAVETRYLKYYVKQGPNTVSLTEFDLYAK
In the case of B2, the “glycan array binding signal (z-score)” value in experiment [15] was 0.469; in experiment [16] it was -0.146; in experiment [17], -0.258; in [18] it was -0.406; in experiment [19], 0.583; in experiment [20], -0.492. Also, the “glycan array binding signal (z-score)” value is -0.34 in experiment [21]; -0.244 in [22]; 0.154 in [23]; -0.878 with Neu5Ac(b2-6)GalNAc; 0.033 in experiment [24]; -0.142 in [25]. Besides, in [26], the “glycan array binding signal (z-score)” value came to 0.696.
